# Laboratory results from PubChem BioAssay AID1159569 (Broad Institute, 2015).
# Results with a measured potency or affinity are listed apart. Inconclusive results are not listed. The source made the active and inactive calls. The rule behind the calls is not given here.
# Assay: toxicity to human HepG2 hepatoma cells – cell-based, plate reader, dry powder samples, cytotoxicity control, dose response (AID 1159569)
smiles,measurement,value
OC[C@H]1Nc2ccc(C#Cc3cccnc3)cc2[C@H]2NCC[C@H]21,outcome,inactive
